Screening data (PubChem BioAssay)
Most compounds without a hit are left out; they make up all but 12% or so of the library.
JMJD2A Tudor = qHTS Assay for Inhibitors of JMJD2A-Tudor Domain. Potency, µM (highest dose often 114 µM), actives largely listed as inhibitors. 390,000 compounds, 4.4% hits. AID 504339, 2011. AlphaScreen JMJD2A-Tudor / H3K4me3 peptide binding. Lysine-specific demethylase 4A (Homo sapiens), O75164; further: nearly all actives have a fitted effect of over 50% in size
L3MBTL1 inh = qHTS Assay for the Inhibitors of L3MBTL1. AlphaScreen L3MBTL1–H3K9me1 peptide binding. Potency, µM (doses to about 57.1 µM), usual class: inhibitors. 230,000 compounds, 0.66% hits. AID 485360, 2010; further: nearly all actives have a fitted effect of over 60% in size
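First, the protein-peptide complex forms for 30 min at room temperature (L3MBTL1 50 nM, biotinylated H3K9me1 peptide 75 nM). Next, compounds are pin-transferred and incubated 30 min. Finally, AlphaScreen beads are added and read after 30 min.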
HP1b chromo inh = HTS for Inhibitors of HP1-beta Chromodomain Interactions with Methylated Histone Tails | AID 540317, 2011 | Potency, µM (titrated, usually from 114 µM), most hits filed as inhibitors | Chromobox protein homolog 1 (Homo sapiens), P83916 | 390,000 compounds, 0.56% hits | AlphaScreen HP1-beta / biotin-H3K9me3 peptide binding; further: nearly all actives have a fitted effect of over 70% in size
Target sequence (P83916 whole entry, looked up): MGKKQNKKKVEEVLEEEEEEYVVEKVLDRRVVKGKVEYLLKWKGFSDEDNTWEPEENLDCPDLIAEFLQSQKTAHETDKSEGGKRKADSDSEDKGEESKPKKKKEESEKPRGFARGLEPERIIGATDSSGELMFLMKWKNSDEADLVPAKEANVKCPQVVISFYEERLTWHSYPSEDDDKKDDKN
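Compound inhibition of the preformed complex between 50 nM HP1-beta and 50 nM biotinylated H3K9me3 peptide was read by AlphaScreen. Buffer was PBS pH 7.4 with 0.01% Tween-20. Incubations ran 30 min at room temperature, with 10 ug/mL donor/acceptor beads.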
BAZ2B block = qHTS Assay for Inhibitors of BAZ2B | Bromodomain adjacent to zinc finger domain protein 2B (Homo sapiens), Q9UIF8 | 360,000 compounds, 4.4% hits | Potency, µM (highest dose often 114 µM), actives largely listed as inhibitors | AlphaScreen BAZ2B-H3K14Ac peptide displacement; further: nearly all actives have a fitted effect of over 60% in size
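Compounds, titrated to a top concentration of 110 uM, were incubated 30 min at room temperature with preformed BAZ2B/acetyl-K14 H3 peptide complex (50 nM each). Proximity signal was measured by AlphaScreen after 20 min with beads.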
Sfp inh = qHTS Assay for Inhibitors of Bacillus subtilis Sfp phosphopantetheinyl transferase (PPTase) | 310,000 compounds, 3.5% hits | Potency, µM, most hits filed as inhibitors | 4'-phosphopantetheinyl transferase ffp (Bacillus subtilis), Q9F4F7 | AID 1490, 2009 | Biochemical Sfp PPTase activity, qHTS;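 further: the enzyme is Sfp with the accession as filed and its product quenches rhodamine fluorescence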
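Fluorescence-quenching assay: 15 nM Sfp-PPTase preincubated 15 min at room temperature with compound, then 5 uM rhodamine-CoA and 12.5 uM BHQ-2-labelled YbbR peptide added. Fluorescence (ex 525/em 598 nm) read at start and after 30 min; difference gives rate.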
G9a inh = qHTS Assay for Inhibitors of Histone Lysine Methyltransferase G9a; 350,000 compounds, 8.8% hits; Potency, µM (doses to about 102 µM), usual class: inhibitors; G9a H3K9 monomethylation, AlphaScreen, 2 h; further: nearly all actives have a fitted effect of over 75% in size
Target sequence (Q96KQ7 913-1193 limits assumed): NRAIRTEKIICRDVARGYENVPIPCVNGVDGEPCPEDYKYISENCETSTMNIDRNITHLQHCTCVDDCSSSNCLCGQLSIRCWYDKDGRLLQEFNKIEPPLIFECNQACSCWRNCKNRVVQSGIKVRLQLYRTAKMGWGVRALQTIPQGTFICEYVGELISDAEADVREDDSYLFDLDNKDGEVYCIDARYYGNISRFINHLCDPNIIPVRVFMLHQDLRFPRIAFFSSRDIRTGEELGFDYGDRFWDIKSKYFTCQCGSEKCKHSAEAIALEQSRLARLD
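G9a (20 nM) was preincubated 15 min with compound, then reacted 2 h at room temperature with 500 nM biotin-H3K9 peptide and 20 µM SAM. Monomethyl-H3K9 detected by AlphaScreen using anti-H3K9me1 antibody.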
A number is an active result; . = inactive; ? = inconclusive; / = no result given; [ ] = remark or other dose. The call rests on the fitted dose curve; in most records, active means well fitted curve in the direction sought with a large enough effect; inconclusive means small, poorly fitted or top-dose-only effect, or another doubt; inactive means no such curve, though single readings can be large; an effect the other way counts as inactive or inconclusive.

SMILES	JMJD2A Tudor	L3MBTL1 inh	HP1b chromo inh	BAZ2B block	Sfp inh	G9a inh
CSCC[C@H](NC(=O)[C@@H]1CCCN1C(=O)CNC(=O)[C@H](CCCCN)NC(=O)[C@H](Cc1cnc[nH]1)NC(=O)[C@H](CO)NC(=O)[C@H](CC(C)C)NC(=O)[C@H](CCCNC(=N)N)NC(=O)[C@@H]1CCCN1C(=O)[C@H](CCCNC(=N)N)NC(=O)[C@H](CCC(N)=O)NC(=O)[C@H](CCCNC(=N)N)NC(=O)[C@H](CCCNC(=N)N)NC(=O)[C@H](Cc1ccccc1)NC(=O)[C@@H](N)CCCCN)C(=O)N1CCC[C@H]1C(=O)N[C@@H](Cc1ccccc1)C(=O)O	/	/	/	/	.	/
CCOc1ccc(CN2CCN(S(=O)(=O)c3ccc(NC(C)=O)cc3)CC2)cc1	7.9µM	.	35µM	25µM	?	22µM
Cc1ccc2[nH]c(=O)c(CN(CC3CCCO3)C(=S)NCc3ccco3)cc2c1 (stereo not drawn)	.	.	.	.	.	.
O=[N+]([O-])c1ccc(N=Nc2ccc(O)cc2O)cc1	.	/	.	32µM	.	40µM
CC1CCCN(c2nc(N(C)c3ccccc3)nc(N)c2[N+](=O)[O-])C1 (stereo not drawn)	?	.	?	?	.	32µM
Nc1ncnc2c1ncn2C1CCCO1 (stereo not drawn)	.	.	.	.	.	.
CC1=C(C(=O)Nc2cccc(Cl)c2C)C2(CCCCCC2)OC1=O	.	/	.	.	/	.
O=[N+]([O-])c1ccc(OCCN2CCCCCC2)cc1	2.8µM	.	?	50µM	.	32µM
COc1ccc(-c2nc3cnc(N4CCNCC4)nc3n(-c3ccccc3)c2=O)cc1	/	/	/	/	.	.[12.7 µM]
O=[N+]([O-])c1ccc(O)c(/C=N/Nc2ccc(Cl)nn2)c1	7.94µM	?	.	3.98µM	.	/
COc1ccc(N2CCN(CC(=O)Nc3sccc3C#N)CC2)cc1	.	.	.	?	?	.
CCOc1ccc2[nH]c(O)c(NC(C)=O)c2c1	.	.	.	.	.	?
COc1cccc(C2=CC(c3ccc(OC)c(OC)c3OC)n3ncnc3N2)c1 (stereo not drawn)	.	/	.	50µM	/	?
CC(=O)NC1=NN(C(C)=O)C(C)(c2cccnc2)S1 (stereo not drawn)	.	/	.	.	.	45µM
CC(=O)Nc1nc2ccccc2n1CCN(C)C	40µM	.	.	.	.	40µM
COc1cc(C(=O)N2C(=O)CCC2=O)cc(OC)c1OC	.	.	.	?	.	35µM
CC1(C)Cc2c(C#N)c(N)sc(=S)c2CO1	?	.	.	?	45µM	7.9µM
O=C(O)c1cc(N/N=C/c2ccc3c(c2)OCCO3)ccc1Cl	.	?	.	.	.	?
CCCCCC1CC(CC(=O)O)C(=O)O1 (stereo not drawn)	.	/	.	.	.	.
Cc1cc(C)nc(NC2=NCC(=O)N2c2ccccc2)n1	?	.	.	.	.	.[12.7 µM]
Cc1nc(CSc2nsc(C)c2C#N)cs1	.	.	.	.	.	.
CC1=NN(c2ccccc2)C(=O)/C1=C/c1ccc(-c2ccc(C)c(C(=O)O)c2)o1	39.8µM	/	?	/	/	/
CCn1c(C)c(C)c2cc(C(=O)NC3CCCCCC3)ccc21	?	/	.	35µM	.	.
COc1cccc(NC(=O)CSc2nc(-c3ccccc3Cl)nc3c2Cc2c(CO)cnc(C)c2O3)c1	.	/	.	.	/	.
CCCOc1cccc(C2/C(=C(/O)c3ccc4c(c3)CC(C)O4)C(=O)C(=O)N2CCN2CCOCC2)c1 (stereo not drawn)	.	/	.	.	.	50µM
SMILES	JMJD2A Tudor	L3MBTL1 inh	HP1b chromo inh	BAZ2B block	Sfp inh	G9a inh
Cc1ccc(NC(=O)CNc2cc(S(=O)(=O)N3CCOCC3)ccc2NCC2CCCO2)cc1F (stereo not drawn)	?	/	.	?	.	44.7µM
Cc1ccc(N2C(=O)CC(C)CC2=O)cc1	.	/	.	.	.	.
CCC(=O)OC1(C(C)=O)CCC2C3CCC4=CC(=O)CCC4(C)C3CCC21C (stereo not drawn)	.	/	.	/	/	/
CCOc1ccc(C(=O)NCC(C)NC(=O)c2ccc(OCC)cc2)cc1 (stereo not drawn)	?	.	.	?	.	/
Cc1cccc(S(=O)(=O)c2c(N)n(Cc3ccco3)c3nc4ccccc4nc23)c1	.	.	.	.	?	.
O=C(CN1C(=O)S/C(=C\c2ccc(O)c([N+](=O)[O-])c2)C1=O)Nc1ccc(N2CCOCC2)cc1	56µM	/	?	45µM	?	.[0.501 µM]
CCc1nn(CC(=O)N2CCN(c3cccc(C(F)(F)F)c3)CC2)c(=O)c2cccn12	?	/	.	71µM	/	.
Cc1ccc(S(=O)(=O)N2CCOCC2)cc1C(=O)NCCN1C(=O)S/C(=C\c2ccccc2Cl)C1=O	.	.	.	.	.	.
CC(C)c1nc(SCC(=O)c2ccc(F)cc2)c2ccccc2n1	.	.	.	.	31.6µM	39.8µM
COCCNC(=O)c1onc(CSc2ccccn2)c1C(=O)NCCOC	.	/	.	/	/	/
O=C1CCN(S(=O)(=O)c2ccc(Cl)cc2)CCN1	.[11.4 µM]	.	.	.	.	.
Cc1ccc(/C=N/Nc2cc(C)nc(N3CCOCC3)n2)cc1	?	.	.	.	.	.
CCOC(=O)c1cnc2c(OC)cccc2c1N1CCN(c2ccc(OC)cc2)CC1	.[11.4 µM]	.[11.4 µM]	?	11µM	?	?
Cc1ccc(-n2c(O)c(C=Nc3ccc4c(c3)OCO4)c3ccccc3c2=O)cc1C	.	.	.	.	35.5µM	.
Cn1c(O)c(C2=c3ccccc3=NC2=O)[nH]c1=S	.	.	.	?	.	.
C=CC(=O)Nc1cccc(Nc2nc(N[C@H]3CC[C@H](N(C)C)CC3)nc3c2ncn3C(C)C)c1	?	/	.	/	/	/
CC(C)c1ccc(C(=O)Nc2cccc3cccnc23)cc1	.	/	.	.	/	.
OCCN1CCN(CC(O)COc2ccc(Cl)cc2)CC1 (stereo not drawn)	.	/	.	?	.	50µM
CCN1CCCc2cc(CN(CCN3CCOCC3)C(=S)Nc3cccc(C)c3)ccc21	11.2µM	/	?	8.91µM	.	?
CSc1nnc(NC(=O)c2ccc(S(=O)(=O)N3CCOCC3)cc2)s1	.	/	.	.	.	10µM
CCn1c(SCC(=O)c2cc(OC)ccc2OC)nnc1C1CC1	.	.	.	.	.	50µM
Cc1oc2ncn(CC(C)C)c(=O)c2c1C(=O)NCc1cccc(Cl)c1	.	/	.	.	/	.
CO/N=C(\C(=O)O)c1csc(NN=C(C)C)n1	22µM	.	?	.	35µM	22µM
CN(C)c1ccc(CNC(=O)c2ccc3nc(CCc4ccccc4)oc3c2)cc1	.	/	.	.	/	.
